Measurements as given in PubChem BioAssay (NCATS).
A number with no mark means an inactive call. Inconclusive results are not listed. Where a call stands in place of a potency, no number is given. The source made the active and inactive calls. Unless noted, the call rests on the fitted dose curve; in most records, active means well fitted curve in the direction sought with a large enough effect; inconclusive means small, poorly fitted or top-dose-only effect, or another doubt; inactive means no such curve, though single readings can be large; an effect the other way counts as inactive or inconclusive.

Tests used:
[1] = AP1 Signaling Pathway (AID 357; active means well fitted curve in either direction with a large enough effect, not every such curve was filed as active;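 further: ME-180 reporter cells stimulated with EGF at its EC50 level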); conditions: ME-180 AP-1-bla reporter, EGF-induced, beta-lactamase ratio, 5 h; at 7.69 µM (top of the series) unless noted
Method in brief: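 AP-1-bla ME-180 cells, Opti-MEM + 0.5% dialyzed FBS, plated overnight 37 °C. Cpd titration + EC50 EGF, 5 h 37 °C. CCF4 2.5 h RT; ex 405, em 460/530 ratio → %activity, AC50.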

[2] = molecular target: Cytochrome P450 1A2 (Homo sapiens) (UniProt P05177); assay: p450-cyp1a2 (AID 410; calls by dose curve; further: potency means the concentration at half of the fitted maximal effect)
Method in brief: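 20nM CYP1A2, 100uM Luciferin-ME (=Km), 100mM KPO4; cpd 10 min RT; +NADPH regen, 60 min RT; stop/detect 20 min; luminescence. Normalized to furafylline 57 uM = full inhibition.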

[3] = NFAT Signaling Pathway (AID 444; active means well fitted curve in either direction with a large enough effect, not every such curve was filed as active;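 further: carbachol stimulus at about its EC50 of 1 µM final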); conditions: Jurkat NFAT-bla M1, carbachol, beta-lactamase ratio, 5 h; at 7.69 µM (top of the series) unless noted
Method in brief: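 Jurkat cells carrying an NFAT-driven β-lactamase reporter and co-transfected muscarinic M1 receptor were treated with compound plus carbachol (1 uM final, an EC50 level) for 5 h at 37 °C. CCF4 loading followed for 1 h at RT; 460/530 nm ratio gave %activity.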

[4] = molecular target: Glucocorticoid receptor (Homo sapiens) (UniProt P04150); assay: GR-GFP Redistribution (AID 450;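 active means compounds whose dose series gives a full or clear partial fitted curve of increased nuclear translocation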; further: potency means the concentration at half of the fitted maximal effect); conditions: U2OS GR-GFP nuclear translocation, laser cytometry, 2 h
[5] = molecular target: Glucocorticoid receptor (Homo sapiens) (UniProt P04150); assay: GR-EFC Redistribution (AID 451; calls by dose curve; further: potency means the concentration at half of the fitted maximal effect); conditions: CHO-K1 GR-EFC translocation, beta-gal luminescence, 2 h
Method in brief: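 CHO-K1 cells stably expressing nuclear-localized β-gal enzyme acceptor and GR fused C-terminally to the enzyme donor fragment; ligand-driven nuclear translocation restores β-gal by complementation. Compounds titrated up to 46 uM final, 2 h at 37 °C; luminescence read.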

[6] = molecular target: Mitogen-activated protein kinase 10 (Mus musculus) (UniProt Q61831); assay: JNK3 AlphaScreen Assay (AID 530; active means well fitted curve in either direction with a large enough effect, not every such curve was filed as active;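 further: kinase came from lysate of stimulated human HepG2 cells; signal reports phosphorylation of biotinylated GST-cJun 1-79 at Ser73 with 10 µM ATP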)
Method in brief: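 Biotinylated GST-cJun(1-79) served as substrate for JNK3 in HepG2 lysates stimulated with IL-1beta and TNF-alpha. ATP was 10 uM final, pH 7.6. Ser73 phosphorylation was quantified by AlphaScreen (680 nm excitation).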

[7] = molecular target: 3',5'-cyclic-AMP phosphodiesterase 4B (Homo sapiens) (UniProt Q07343); assay: qHTS Assay for Inhibitors of PDE-IV (AID 607; active means well fitted activation curve with a large enough effect in the main read-out, with a control signal flat, not every such curve was filed as active)
Method in brief: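 ACTOne HEK293 cells carry a modified cAMP-gated CNG channel and express endogenous PDE4; plated 1000 cells/well, compounds up to 22.9 uM final. Membrane-potential dye fluorescence (ex 535/em 590) was read; parental cells received 10 uM forskolin + 100 uM RO 20-1724.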

[8] = molecular target: Guanine nucleotide-binding protein G(i) subunit alpha-1 (Homo sapiens) (UniProt P63096); assay: qHTS Assay for Inhibitors of RGS12 GoLoco Motif Activity (Green Fluorophore) (AID 879);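 further: negative values mean loss of peptide binding seen as reduced polarization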
Method in brief: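 A drop in FITC polarization marked displacement of the FITC-tagged RGS12 GoLoco peptide (10 nM) from Gαi1 (50 nM). Compounds were incubated 10 min at room temperature in Tris pH 7.5 buffer containing 150 mM NaCl, 0.1 mM GDP and 0.05% NP40; unlabeled peptide titration served as control.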

[9] = molecular target: Cytochrome P450 3A4 (Homo sapiens) (UniProt P08684); assay: qHTS Assay for Activators of Cytochrome P450 3A4 (AID 885); further: nearly all actives have a fitted effect of over 65% in size
Method in brief: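 CYP3A4 activity: Luciferin-PPXE O-dealkylation, 25uM substrate, 200mM KPO4, RT throughout. Read-out is luciferase luminescence; higher values reflect activation.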

[10] = qHTS Assay for Identification of Small Molecule Agonists for Thrombopoietin (TPO) Signaling Pathway (AID 917)
Method in brief: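 Quantitative HTS for pathway activators: compounds were pin-transferred onto IL-3-starved Ba/F3 cells expressing human TPO receptor, TPO was added at its EC50 (26 pM final), and after 24 hrs at 37 C reporter luciferase was measured.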

[11] = molecular target: Muscarinic acetylcholine receptor M1 (Rattus norvegicus) (UniProt P08482); assay: qHTS Assay for Antagonists of Acetylcholine Muscarinic M1 Receptor: Measurement of IP-One Response (AID 944); further: nearly all actives have a fitted effect of over 75% in size; further: potency means the concentration at half of the fitted maximal effect
Method in brief: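 Read-out: HTRF competition between d2-IP1 and Eu-cryptate anti-IP1 antibody, emission 620 and 665 nm. Stimulus was carbachol, EC80 (200 nM), for 30 min in M1-CHO cells (rat receptor), after 10 min compound pre-treatment.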

[12] = molecular target: Pyruvate kinase (Leishmania mexicana) (UniProt Q27686); assay: qHTS Validation Assay for Inhibitors of Leishmania Mexicana Pyruvate Kinase (AID 945)
Method in brief: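 Eight-point qHTS titrations in triplicate, data normalized to DMSO neutral control. Reaction: 0.2 nM LmPYK E451W mutant, 0.5 mM PEP, 0.1 mM ADP, 7 mM MgCl2, pH 7.2, one hour at room temperature; luminescent ATP detection.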

[13] = molecular target: Pyruvate kinase PKM (Homo sapiens) (UniProt P14618); assay: qHTS Assay for Activators of Human Muscle Pyruvate Kinase (AID 954; active means well fitted curve in the direction sought with a large enough effect, not every such curve was filed as active)
Method in brief: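 A coupled luminescent readout tracked ATP made from ADP by purified PKM2. Final conditions included 0.1 nM enzyme, PEP and ADP at 0.5 and 0.1 mM, pH 7.2 imidazole buffer with BSA, and a one-hour room-temperature reaction.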

[14] = molecular target: Alpha-galactosidase A (Homo sapiens) (UniProt P06280); assay: Counterscreen for Glucocerebrosidase Inhibitors: qHTS Assay for Human alpha-Galactosidase at pH 4.5 (AID 992)
Method in brief: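 Citrate buffer pH 4.5, Tween-20 0.005%. Enzyme 2 nM, substrate 80 uM, 20 min RT. Stop pH 10. Fluorescence Ex 365/Em 440. AC50 by Hill fit.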

[15] = molecular target: alpha-glucosidase (Oryza sativa, rice) (UniProt Q653V4); assay: Counterscreen for Glucocerebrosidase Inhibitors: qHTS Assay for Rice alpha-Glucosidase at pH 5.0 (AID 997)
Method in brief: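 Endpoint fluorogenic assay at pH 5.0: compounds (0.7 nM to 77 uM) titrated against 4 nM rice enzyme and 400 uM 4-MU-alpha-glucoside for 20 min at room temperature; NaOH/glycine stop, read ex 365/em 440 nm, Hill-fitted AC50.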

[16] = Stat Signaling Pathway (AID 446; active means well fitted curve in either direction with a large enough effect, not every such curve was filed as active;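 further: ME-180 cervical cancer cells given 40 pM IL-6 alongside compound; SIE-controlled beta-lactamase reporter measured as 460/530 nm FRET emission ratio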); conditions: ME-180 (cervical carcinoma) SIE beta-lactamase reporter, IL-6 stimulated, 5 h; at 7.69 µM (top of the series) unless noted
Method in brief: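 Compound effects on IL-6-induced STAT reporter activity were measured in ME-180 cells. After overnight culture, cells were co-treated with 40 pM IL-6 for 5 hrs before beta-lactamase substrate loading at room temperature.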

[17] = molecular target: Cytochrome P450 2C9 (Homo sapiens) (UniProt P11712); assay: qHTS Assay for Inhibitors and Substrates of Cytochrome P450 2C9 (AID 883); further: nearly all actives have a fitted effect of over 60% in size
Method in brief: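 CYP2C9 deoxyluciferin hydroxylation, 37C, 60 min with NADPH regeneration; 10nM enzyme, 100uM Luciferin-H (KM). Glo detection reagent stopped reaction; luminescence normalized to sulphaphenazole (57uM) full inhibition.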

[18] = qHTS Assay for Identification of Small Molecule Antagonists for NFkB Signaling Pathway (AID 895; active means well fitted inhibition curve with a large enough effect in the signal ratio, with a control signal flat, not every such curve was filed as active; the % refers to the signal ratio)
Method in brief: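 NFkB-bla ME-180 cervical carcinoma cells with beta-lactamase reporter under NFkB response element; compounds added, then TNF alpha at 10 pM final (EC50), 5 h at 37 C. LiveBLAzer substrate 2 h, room temperature; emission 460/530 nm at 405 nm excitation.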

[19] = molecular target: Cytochrome P450 2C19 (Homo sapiens) (UniProt P33261); assay: qHTS Assay for Inhibitors and Substrates of Cytochrome P450 2C19 (AID 899); further: nearly all actives have a fitted effect of over 60% in size
Method in brief: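 In 50mM KPO4, the reaction held 5nM enzyme and KM-level (10uM) Luciferin-H EGE; it ran 60 min at 37C after NADPH regeneration and a 10 min compound preincubation. Luminescence values were scaled to 57uM ketoconazole as complete inhibition.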

[20] = molecular target: Muscarinic acetylcholine receptor M1 (Rattus norvegicus) (UniProt P08482); assay: qHTS Assay for Antagonists of Acetylcholine Muscarinic M1 Receptor: Kinetic Measurement of Intracellular Calcium Response (AID 943); further: nearly all actives have a fitted effect of over 75% in size; further: potency means the concentration at half of the fitted maximal effect;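 on activity change, negative = inhibition: Fluo-4 calcium signal as peak divided by basal fluorescence over 4 min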
Method in brief: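 Read-out: peak over basal Fluo-4 fluorescence, kinetic at 1 Hz for 4 min after EC80 carbachol (100 nM final). Rat M1-CHO cells, dye loaded 1 h at 37C, compound added 10 min before agonist.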

Chain of Alpha-galactosidase A (Homo sapiens) (P06280 whole entry, looked up): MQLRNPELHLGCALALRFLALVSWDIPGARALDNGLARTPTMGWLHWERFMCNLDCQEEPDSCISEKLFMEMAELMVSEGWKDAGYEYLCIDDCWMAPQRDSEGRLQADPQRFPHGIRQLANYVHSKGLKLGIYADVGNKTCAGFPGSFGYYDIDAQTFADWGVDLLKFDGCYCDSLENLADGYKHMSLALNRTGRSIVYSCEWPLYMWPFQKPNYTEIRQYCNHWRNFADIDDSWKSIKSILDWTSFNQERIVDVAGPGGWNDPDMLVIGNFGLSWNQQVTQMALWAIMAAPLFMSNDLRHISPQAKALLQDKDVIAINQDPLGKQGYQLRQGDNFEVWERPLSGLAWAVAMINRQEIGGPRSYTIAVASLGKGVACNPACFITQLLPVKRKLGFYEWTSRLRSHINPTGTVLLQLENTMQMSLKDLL
Chain of Cytochrome P450 3A4 (Homo sapiens) (P08684 whole entry, looked up): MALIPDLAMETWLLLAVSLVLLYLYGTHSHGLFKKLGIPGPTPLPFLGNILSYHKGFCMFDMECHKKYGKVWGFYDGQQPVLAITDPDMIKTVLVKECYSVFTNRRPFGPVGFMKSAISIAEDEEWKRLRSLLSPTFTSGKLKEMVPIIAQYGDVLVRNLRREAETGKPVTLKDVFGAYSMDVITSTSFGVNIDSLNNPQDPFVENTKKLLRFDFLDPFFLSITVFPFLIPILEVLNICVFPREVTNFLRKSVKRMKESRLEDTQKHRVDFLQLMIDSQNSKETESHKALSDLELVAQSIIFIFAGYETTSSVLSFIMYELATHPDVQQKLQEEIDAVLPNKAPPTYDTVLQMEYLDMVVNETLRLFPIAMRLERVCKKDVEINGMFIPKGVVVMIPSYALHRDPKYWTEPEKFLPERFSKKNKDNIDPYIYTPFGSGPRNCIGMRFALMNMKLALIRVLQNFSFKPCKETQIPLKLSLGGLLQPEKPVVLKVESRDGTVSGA
Chain of 3',5'-cyclic-AMP phosphodiesterase 4B (Homo sapiens) (Q07343 whole entry, looked up): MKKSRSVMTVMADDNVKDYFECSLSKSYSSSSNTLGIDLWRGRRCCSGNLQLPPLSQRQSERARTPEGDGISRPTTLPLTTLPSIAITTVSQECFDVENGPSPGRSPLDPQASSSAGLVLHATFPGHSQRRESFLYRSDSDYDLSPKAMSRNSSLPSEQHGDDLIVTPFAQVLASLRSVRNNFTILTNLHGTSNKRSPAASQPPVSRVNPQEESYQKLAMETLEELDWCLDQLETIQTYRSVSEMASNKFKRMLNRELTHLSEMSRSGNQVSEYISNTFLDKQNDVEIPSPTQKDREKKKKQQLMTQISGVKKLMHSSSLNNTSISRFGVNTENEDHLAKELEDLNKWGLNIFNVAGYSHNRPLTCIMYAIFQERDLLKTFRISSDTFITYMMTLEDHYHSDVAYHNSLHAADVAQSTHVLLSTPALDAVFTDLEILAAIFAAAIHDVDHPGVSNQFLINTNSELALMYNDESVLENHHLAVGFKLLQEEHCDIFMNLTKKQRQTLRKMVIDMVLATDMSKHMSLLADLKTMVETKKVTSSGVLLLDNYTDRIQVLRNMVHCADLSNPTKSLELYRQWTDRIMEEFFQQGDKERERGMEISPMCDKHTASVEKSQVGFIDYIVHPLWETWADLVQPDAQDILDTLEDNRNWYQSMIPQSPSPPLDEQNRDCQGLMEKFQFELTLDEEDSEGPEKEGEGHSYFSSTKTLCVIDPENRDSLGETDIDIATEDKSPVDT
Chain of Pyruvate kinase PKM (Homo sapiens) (P14618 whole entry, looked up): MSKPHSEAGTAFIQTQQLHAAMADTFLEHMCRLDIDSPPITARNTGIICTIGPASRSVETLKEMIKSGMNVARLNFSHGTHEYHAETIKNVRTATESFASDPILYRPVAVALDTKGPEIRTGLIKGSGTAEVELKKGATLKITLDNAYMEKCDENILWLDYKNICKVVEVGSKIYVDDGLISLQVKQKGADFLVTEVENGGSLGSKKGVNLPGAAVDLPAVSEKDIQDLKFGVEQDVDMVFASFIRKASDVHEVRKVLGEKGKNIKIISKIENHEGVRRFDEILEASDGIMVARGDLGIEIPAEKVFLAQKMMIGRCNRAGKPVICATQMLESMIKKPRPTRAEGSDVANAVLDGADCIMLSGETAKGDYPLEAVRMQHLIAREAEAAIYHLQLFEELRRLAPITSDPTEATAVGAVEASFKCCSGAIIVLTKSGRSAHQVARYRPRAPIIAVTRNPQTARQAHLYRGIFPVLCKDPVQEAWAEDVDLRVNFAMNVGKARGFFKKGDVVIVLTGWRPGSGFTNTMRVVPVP
Chain of Cytochrome P450 1A2 (Homo sapiens) (P05177 whole entry, looked up): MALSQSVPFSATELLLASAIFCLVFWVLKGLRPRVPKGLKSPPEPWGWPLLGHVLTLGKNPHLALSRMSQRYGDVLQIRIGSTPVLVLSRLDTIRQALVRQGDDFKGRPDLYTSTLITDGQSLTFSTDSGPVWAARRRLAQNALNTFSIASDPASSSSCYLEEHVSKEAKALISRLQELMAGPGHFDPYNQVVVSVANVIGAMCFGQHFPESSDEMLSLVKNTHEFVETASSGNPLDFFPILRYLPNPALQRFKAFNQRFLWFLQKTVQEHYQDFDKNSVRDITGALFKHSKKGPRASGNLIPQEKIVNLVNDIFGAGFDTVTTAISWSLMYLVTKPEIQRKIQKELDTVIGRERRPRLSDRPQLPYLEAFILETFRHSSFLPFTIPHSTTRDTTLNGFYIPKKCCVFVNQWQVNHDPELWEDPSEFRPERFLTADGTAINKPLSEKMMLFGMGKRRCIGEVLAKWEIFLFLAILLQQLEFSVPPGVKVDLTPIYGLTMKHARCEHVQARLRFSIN
Chain of Muscarinic acetylcholine receptor M1 (Rattus norvegicus) (P08482 whole entry, looked up): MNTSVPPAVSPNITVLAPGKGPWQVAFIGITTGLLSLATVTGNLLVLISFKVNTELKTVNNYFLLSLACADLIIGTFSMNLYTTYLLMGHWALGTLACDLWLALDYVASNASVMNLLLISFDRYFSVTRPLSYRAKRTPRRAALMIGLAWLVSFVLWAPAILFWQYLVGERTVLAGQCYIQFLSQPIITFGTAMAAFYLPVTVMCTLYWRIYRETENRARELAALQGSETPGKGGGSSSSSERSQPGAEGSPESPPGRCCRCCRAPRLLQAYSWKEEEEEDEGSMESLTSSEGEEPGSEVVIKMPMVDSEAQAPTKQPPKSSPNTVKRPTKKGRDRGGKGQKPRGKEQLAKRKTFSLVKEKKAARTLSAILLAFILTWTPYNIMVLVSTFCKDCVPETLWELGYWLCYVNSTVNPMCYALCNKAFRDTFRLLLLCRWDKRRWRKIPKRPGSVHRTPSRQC
Chain of Glucocorticoid receptor (Homo sapiens) (P04150 whole entry, looked up, the tested form may be a part): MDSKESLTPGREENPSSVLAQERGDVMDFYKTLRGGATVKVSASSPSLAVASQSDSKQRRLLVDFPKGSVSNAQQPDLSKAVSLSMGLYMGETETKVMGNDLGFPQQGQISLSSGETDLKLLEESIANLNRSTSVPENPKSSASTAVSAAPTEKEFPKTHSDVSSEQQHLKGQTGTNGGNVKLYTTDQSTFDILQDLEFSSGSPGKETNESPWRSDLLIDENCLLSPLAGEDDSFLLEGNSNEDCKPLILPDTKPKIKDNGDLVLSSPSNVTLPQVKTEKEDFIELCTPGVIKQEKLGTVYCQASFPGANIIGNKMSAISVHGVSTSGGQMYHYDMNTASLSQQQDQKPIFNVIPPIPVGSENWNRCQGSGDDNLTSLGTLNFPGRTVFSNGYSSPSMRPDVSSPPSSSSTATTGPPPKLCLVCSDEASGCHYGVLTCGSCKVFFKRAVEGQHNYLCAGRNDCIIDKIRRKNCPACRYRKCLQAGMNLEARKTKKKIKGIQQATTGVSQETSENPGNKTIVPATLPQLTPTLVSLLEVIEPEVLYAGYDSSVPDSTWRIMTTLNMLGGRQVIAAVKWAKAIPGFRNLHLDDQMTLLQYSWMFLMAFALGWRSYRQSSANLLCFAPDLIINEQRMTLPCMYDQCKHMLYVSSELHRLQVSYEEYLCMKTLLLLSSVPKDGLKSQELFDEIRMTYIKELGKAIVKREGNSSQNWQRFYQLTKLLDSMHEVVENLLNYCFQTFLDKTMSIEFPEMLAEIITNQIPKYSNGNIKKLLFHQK
Chain of Guanine nucleotide-binding protein G(i) subunit alpha-1 (Homo sapiens) (P63096 whole entry, looked up): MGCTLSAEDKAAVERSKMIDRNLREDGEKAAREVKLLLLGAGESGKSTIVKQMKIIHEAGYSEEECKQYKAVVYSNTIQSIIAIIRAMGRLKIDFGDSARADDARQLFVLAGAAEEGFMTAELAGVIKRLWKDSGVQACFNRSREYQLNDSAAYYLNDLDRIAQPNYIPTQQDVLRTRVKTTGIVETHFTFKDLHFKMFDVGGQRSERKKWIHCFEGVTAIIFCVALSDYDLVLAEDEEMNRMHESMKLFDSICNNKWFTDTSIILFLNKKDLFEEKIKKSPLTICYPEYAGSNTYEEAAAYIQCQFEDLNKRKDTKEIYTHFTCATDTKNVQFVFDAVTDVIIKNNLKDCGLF
Chain of Pyruvate kinase (Leishmania mexicana) (Q27686 2-499 E452W): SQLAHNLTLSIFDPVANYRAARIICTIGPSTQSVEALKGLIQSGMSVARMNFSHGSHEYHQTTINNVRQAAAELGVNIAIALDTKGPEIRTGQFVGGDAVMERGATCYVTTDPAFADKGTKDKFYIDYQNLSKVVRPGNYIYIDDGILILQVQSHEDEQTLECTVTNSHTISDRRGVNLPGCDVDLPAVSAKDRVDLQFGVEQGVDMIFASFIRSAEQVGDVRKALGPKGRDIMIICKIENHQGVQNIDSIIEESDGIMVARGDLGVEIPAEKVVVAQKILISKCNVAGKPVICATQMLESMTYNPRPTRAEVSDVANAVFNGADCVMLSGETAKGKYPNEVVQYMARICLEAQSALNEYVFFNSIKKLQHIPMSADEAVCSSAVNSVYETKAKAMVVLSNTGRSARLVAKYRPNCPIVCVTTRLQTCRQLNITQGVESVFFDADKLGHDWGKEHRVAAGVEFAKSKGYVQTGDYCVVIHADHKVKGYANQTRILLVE

For `COC(=O)[C@H](N)Cc1ccc(Cl)cc1`, the activity change, negative = inhibition [1] was 4.51% [at 38 µM], the Potency [2] was 3.16 µM (active) and the activity change, negative = inhibition [3] was 3.08% [at 38 µM]. The Potency [4] was > 46 µM, the Potency [5] was > 46 µM and the Potency [6] was “inactive”. The Potency [7] was “inactive”, the outcome [8] was “inactive” and the Potency [9] was “inactive”. For the same compound, the outcome [10] was “inactive”, the Potency [11] was “inactive” and the outcome [12] was “inactive”. The outcome [13] was “inactive”, the outcome [14] was “inactive” and the Potency [15] was “inactive”.

In the case of `CCCCC/C=C\C[C@H](O)/C=C\c1cccc(C[C@H](O)CCCCO)n1`, the Potency [2] is reported as “inactive”, the activity change, negative = inhibition [3] is reported as -9.64% [at 38 µM] and the activity, negative = inhibition [16] is reported as 54.3% [at 38 µM]. The Potency [4] was > 46 µM, the Potency [5] was > 46 µM and the Potency [6] was “inactive”. The Potency [7] was “inactive”, the outcome [8] was “inactive” and the Potency [9] was “inactive”. For the same compound, the outcome [10] was “inactive”, the outcome [13] was “inactive” and the outcome [14] was “inactive”. For the same compound, the Potency [15] was “inactive”.

With `C[N+](C)(C)c1cc2c(nn1)Nc1ccccc1S2` the activity change, negative = inhibition [1] was -0.66%, the Potency [2] was 2 µM (active) and the activity, negative = inhibition [16] was 19.9%. For the same compound, the Potency [4] was > 46 µM, the Potency [5] was > 9.22 µM and the Potency [6] was “inactive”. For the same compound, the Potency [7] was “inactive”.

In the case of `C[C@@H](COc1ccc(/C=C\c2ccccc2)cc1)[N+](C)(C)C`, the activity change, negative = inhibition [1] is reported as -11.9% [at 38 µM], the Potency [2] is reported as “inactive” and the activity, negative = inhibition [16] is reported as -2.8% [at 38 µM]. The Potency [4] was > 46 µM, the Potency [6] was “inactive” and the Potency [7] was “inactive”. The Potency [17] was “inactive”, the Potency [9] was “inactive” and the Potency [18] was “inactive”. For the same compound, the Potency [19] was “inactive”, the outcome [10] was “inactive” and the Potency [20] was 4.47 µM (active). For the same compound, the Potency [11] was 7.08 µM (active), the outcome [13] was “inactive” and the outcome [14] was “inactive”. The Potency [15] was “inactive”.

Compound `N#C/C(=C(\O)C(=O)O)c1ccc(-c2cccc3ccccc23)cc1` has an activity change, negative = inhibition [1] of -3.67%, an activity change, negative = inhibition [3] of 4.07% and an activity, negative = inhibition [16] of 3.75%. For the same compound, the Potency [4] was > 46 µM, the Potency [5] was > 9.22 µM and the Potency [6] was “inactive”. The Potency [7] was “inactive”.

With `COc1cc2c(cc1O)CC[C@@H]1[C@@H]2CC[C@@]2(C)[C@H](O)CC[C@H]12` the activity change, negative = inhibition [1] was -4.01% [at 38 µM], the activity change, negative = inhibition [3] was -2.76% [at 38 µM] and the activity, negative = inhibition [16] was -17.5% [at 38 µM]. For the same compound, the Potency [4] was > 46 µM, the Potency [5] was > 46 µM and the Potency [6] was “inactive”. For the same compound, the Potency [7] was “inactive”, the outcome [8] was “inactive” and the Potency [20] was “inactive”. For the same compound, the Potency [11] was “inactive”, the outcome [12] was “inactive” and the outcome [13] was “inactive”. The outcome [14] was “inactive” and the Potency [15] was “inactive”.

Compound `C[N+](C)(C)CC(=O)N/N=C\c1c(O)ccc2ccccc12` has an activity change, negative = inhibition [1] of 3.17%, an activity change, negative = inhibition [3] of -5.58% and an activity, negative = inhibition [16] of 10.1%. The Potency [4] was > 46 µM, the Potency [5] was > 9.22 µM and the Potency [6] was “inactive”. The Potency [7] was “inactive”.
